Screening data as filed in PubChem.
Only a selection was taken, and hits are over-represented in it overall.
MBNL1 CUG block = MBNL1-poly(CUG) RNA binding inhibition; Q9NR56; TR-FRET MBNL1-His/biotin-(CUG)12 binding, 665/545 ratio; Potency, µM (series often up to 57.5 µM), for the others: top-dose activity change, negative = inhibition, actives largely listed as inhibitors; actives 0.036% (n = 280,000); AID 2675; active = well fitted inhibition curve with a large enough effect in the signal ratio, with a control signal flat, not every such curve was filed as active; inconclusive = small, poorly fitted or top-dose-only effect, or effect the other way, or a change in a side signal; inactive = no such curve, though single readings can be large or run the other way; the % refers to the signal ratio
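Compounds (final 92 nM to 58 uM) are added to His-tagged MBNL1 and biotin-(CUG)12, then terbium anti-His antibody and streptavidin-XL665 (5 nM final). After 60 min at room temperature, the 665/545 nm ratio is read.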
IMPase Li cell = cell-permeable IMPase inhibitors with lithium potentiation; CHO-M1 cells, IP1 TR-FRET (IP-One), carbachol + lithium; Potency, µM (doses to about 59.4 µM), for the others: at the highest dose activity, negative = IMPase inhibition, most hits filed as inhibitors; actives 0.35% (n = 210,000); AID 1457;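 also: IP1 builds up when IMPase is blocked and the TR-FRET signal falls; plate controls were basal vehicle for no effect and high inhibitor control for full effect; nearly all actives have a fitted effect of over 50% in size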
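IP1 accumulation measured by competitive TR-FRET in lysed CHO-M1 cells after 30 min compound exposure at 37C, with a small lithium addition to potentiate weak responses. Hill-equation AC50 from ratio and donor-channel data.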
Tb PFK inh = T. brucei PFK enzyme inhibition | O15648 | Potency, µM (highest dose often 57.5 µM), without a hit: top-dose activity, negative = inhibition, most hits filed as inhibitors | actives 0.17% (n = 330,000) | T. brucei PFK, ADP-Glo luminescence;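 also: 0% = uninhibited 1x PFK enzyme wells and -100% = no-enzyme wells; nearly all actives have a fitted effect of over 60% in size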
Target sequence (O15648 whole entry, looked up): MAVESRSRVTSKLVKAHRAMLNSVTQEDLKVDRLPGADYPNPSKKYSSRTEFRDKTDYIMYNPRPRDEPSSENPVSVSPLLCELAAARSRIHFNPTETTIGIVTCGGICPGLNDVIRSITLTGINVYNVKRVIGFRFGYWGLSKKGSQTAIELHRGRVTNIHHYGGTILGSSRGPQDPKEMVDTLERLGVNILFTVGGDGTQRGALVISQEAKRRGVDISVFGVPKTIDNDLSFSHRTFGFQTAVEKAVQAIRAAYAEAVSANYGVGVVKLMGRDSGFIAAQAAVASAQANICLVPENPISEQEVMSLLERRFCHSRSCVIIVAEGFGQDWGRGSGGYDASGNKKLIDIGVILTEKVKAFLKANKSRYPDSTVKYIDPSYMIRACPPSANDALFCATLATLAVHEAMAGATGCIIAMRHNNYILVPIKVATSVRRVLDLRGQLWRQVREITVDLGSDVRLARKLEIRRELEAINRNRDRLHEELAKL
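ADP-Glo luminescence quantified ADP after 45 min at room temperature, with 1.25 nM T. brucei PFK, 0.1 mM ATP and 0.5 mM fructose-6-phosphate in pH 8.0 TEA buffer. qHTS titrations up to 57 µM; curves classified by quality.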
GoLoco inh red = RGS12 GoLoco-Gai1 interaction inhibition | Gai1:RGS12 GoLoco peptide FP, rhodamine, 10 min | actives 0.44% (n = 230,000) | Potency, µM (highest dose often 61.6 µM), without a hit: at the highest dose activity, negative = inhibition, most hits filed as inhibitors | P63096; active = well fitted inhibition curve with a large enough effect, not every such curve was filed as active; inactive = no such curve, though single readings can be large or run the other way; also: nearly all actives have a fitted effect of over 30% in size
NPSR antag = neuropeptide S receptor (human) antagonism, cAMP. Q6W5P4. CHO-NPSR cells, cAMP TR-FRET, antagonist mode. Potency, µM (doses to about 38.3 µM), inactives show at the top dose activity change, negative = inhibition, usual class: inhibitors. actives 1% (n = 220,000). AID 1461; also: nearly all actives have a fitted effect of over 50% in size
Numbers without * were called inactive; ? = inconclusive; / = not tested or not shown; ! = repeats disagree; [ ] = remark or other dose. Unless noted, calls follow the shape of the dose curve; as a rule, active = well fitted curve in the direction sought with a large enough effect; inconclusive = small, poorly fitted or top-dose-only effect, or another doubt; inactive = no such curve, though single readings can be large; an effect the other way counts as inactive or inconclusive. Unless noted, % is scaled to controls: 0 for no effect and ±100 for the full control effect; potency is read from the fitted curve at half-maximal effect.

SMILES | MBNL1 CUG block | IMPase Li cell | Tb PFK inh | GoLoco inh red | NPSR antag
O=P(CCCCCCCCCP(=O)(c1ccccc1)c1ccccc1)(c1ccccc1)c1ccccc1 | ? | 44%[38.3 µM] | -3% | 3% | 13µM*
Cc1ccc(NC(=O)CN(C)C(=O)COc2cccc3ccc(C)nc23)cc1 | / | / | 3% | / | /
COCCN(C(=O)COC(=O)CSc1ccc(Cl)cc1)c1c(N)n(Cc2ccccc2)c(=O)[nH]c1=O | / | / | -15% | / | /
CC(OC(=O)c1cc[n+]([O-])cc1)C(=O)NCc1ccccc1 (stereo not drawn) | / | / | 1% | / | /
NS(=O)(=O)c1ccc(CNC(=O)c2cc(-c3ccccn3)nc3ccc(Cl)cc23)cc1 | 400% | ? | 6% | 20% | 13µM*
O=C(Nc1ccc(Cl)cc1)OCCN1CCN(Cc2ccccc2)CCC1=O | / | -2% | / | -10% | /
COc1cc(OC)cc(C(=O)Nc2c(C)nn(-c3ccccc3)c2C)c1 | -19% | 2% | -5% | -6% | 3%
CSc1nc(=S)cc(C)[nH]1 | / | / | -23% | 5.6µM* | 1%[7.67 µM]
CCOc1cc(CNc2ccc(N(C)C)cc2)cc(Br)c1OCC(=O)NC(C)(C)C | ? | -7%[38.3 µM] | -20% | -14% | 10µM*
Cc1ccc(C2=NC(=O)/C(=C/c3cc(O)c(O)c(Br)c3)S2)cc1 | 19% | 80% | ? | 153% | -55%
Cc1[nH]c2ccc(F)cc2c1CCN(Cc1cccnc1)C(=S)NC(C)(C)C | -4% | / | -1% | / | /
N#CC(c1cccc(Cl)c1)c1ccc2c(C(F)(F)F)cc(C(F)(F)F)nc2n1 (stereo not drawn) | ? | 38%[38.3 µM] | / | 27% | 10µM*
CC(=O)c1cccc(NC(=O)COC(=O)COc2c(Cl)cc(Cl)c3ccc(C)nc23)c1 | 9% | -2% | 14% | 5% | 2%
CC(C)C(=O)N1CCN(c2ccc(NC(=O)c3ccc([N+](=O)[O-])o3)cc2Cl)CC1 | ? | -1% | -11% | -3% | 3.2µM*
O=C(c1cc2c(s1)-c1ccccc1OC2)N1CCN(c2ccccc2)CC1 | 186% | 7.9µM* | 5% | -27% | -20%[46.1 µM]
Cn1c(-[n+]2c(-c3ccccc3)cc(-c3ccccc3)cc2-c2ccccc2)nc2c([N+](=O)[O-])cccc21 | ? | 13% | 0% | -30% | 7.9µM*
O=C(Nc1ccc(F)cc1)Nc1cc(OCC(F)(F)F)cc(OCC(F)(F)F)c1 | -25% | 8% | 5% | 8% | 13µM*
COc1ccc(-c2nnn(CC(=O)N(CCCN3CCOCC3)C(C(=O)NC3CCCC3)c3ccc(C)o3)n2)cc1 (stereo not drawn) | -8% | 15% | 3% | 14% | 10µM*
O=C(CN1CCN(c2ccc(F)cc2)CC1)NCc1ccc(Cl)cc1 | -9% | / | -1% | / | /
CCCCCCNC(=O)N[C@H](C(=O)NCCC[C@H]1CN2C(=NC[C@H]2C)N1CCC(c1ccccc1)c1ccccc1)C(C)O (stereo partly drawn) | -6% | / | -19% | 10µM* | 10µM*
CCC(C)N(C(=O)CSc1nnc(C)n1C)C1CCS(=O)(=O)C1 (stereo not drawn) | / | / | -4% | / | /
Cc1cc(-c2ccc(N=Nc3cc(S(=O)(=O)O)c4ccccc4c3N)c(C)c2)ccc1N=Nc1cc(S(=O)(=O)O)c2ccccc2c1N | / | -2% | / | 125% | /
Cc1ccc2c(CSc3nc4nc(C)cc(C)n4n3)cc(=O)oc2c1 | 7% | / | 12% | / | 10µM*
CC1CCC(C(C)C)C(OC(=O)C2=C3c4ccccc4S(=O)(=O)N3CC2)C1 (stereo not drawn) | -3% | 8% | -3% | -2% | 10µM*
Cc1[nH]c2ccc(F)cc2c1CCN(Cc1ccncc1)C(=S)Nc1ccc(F)cc1 | -7% | 12% | -15% | 5% | 7.9µM*
SMILES | MBNL1 CUG block | IMPase Li cell | Tb PFK inh | GoLoco inh red | NPSR antag
Cc1ccc2nc(N3C(=O)C(O)=C(C(=O)c4cc5ccccc5o4)C3c3cccs3)sc2c1 (stereo not drawn) | 13% | -25%[38.3 µM] | -2% | 36% | 2%[46.1 µM]
Cc1ccc2cc(C#N)c(SCC(=O)NCC3CCCO3)nc2c1 (stereo not drawn) | 9% | 10µM* | -2% | -4% | ?
O=C(Cn1cc(/C=C\[N+](=O)[O-])c2ccccc21)Nc1ccccc1 | -14% | / | -3% | 7% | 13µM*
CCCn1c(SCC(=O)NC2CCC(C)CC2)n[nH]c1=O (stereo not drawn) | / | / | -8% | / | /
COc1ccc(NS(=O)(=O)c2cc(NC(=O)C3CC3)ccc2N2CCOCC2)cc1 | -1% | 0% | -2% | 8% | -35%
Cc1ccc(NC(=O)c2sc3nc(C)nc(N4CCN(c5ccccn5)CC4)c3c2C)c(C)c1 | 36% | 14% | -1% | -4% | 13µM*
CN(C)Cc1ccc(C(C)(C)C)cc1-c1cc(C(C)(C)C)ccc1CN(C)C | / | -9% | / | -5%[14.2 µM] | /
COc1cc(NC(=O)Cn2c(C)cc3ccccc3c2=O)cc(OC)c1OC | 14% | 25µM* | -2% | 5% | ?
N#Cc1ccc(Oc2ccc(-c3cnc4ccccc4n3)cc2)cc1C#N | 11% | 2.8µM* | 12% | -13% | ?
COc1cccc(OC)c1OCc1cc(C2C3CCCC=C3C(C#N)=C(N)C2(C#N)C#N)c(C)cc1C (stereo not drawn) | 2% | 5%[38.3 µM] | -4% | 29% | 3.2µM*
O=C(O)Cn1cc(/C=C/[N+](=O)[O-])c2ccccc21 | 11% | 1% | ? | 14% | -48%
CCCCCC(=O)Nc1cc2[nH]c(=O)cc(COC)c2cc1C | 1% | 11µM* | 1% | 5% | -11%[46.1 µM]
CCOC(=O)CCCCC(=O)c1[nH]c(=O)[nH]c1CSc1nc2ccccc2[nH]1 | ? | 5% | -6% | -1% | 2%
O=C(Cn1cnc2sc(-c3ccccc3)cc2c1=O)NCc1ccccc1 | 26% | -22%[38.3 µM] | -3% | -2% | -6%[46.1 µM]
NC[C@@H]1O[C@H](O[C@H]2[C@H](O)[C@H](O[C@@H]3O[C@H](CO)[C@@H](O)[C@H](N)[C@@H]3O)[C@@H](N)C[C@H]2N)[C@@H](O)[C@H](O)[C@@H]1O | / | -2% | / | 8%[21.6 µM] | /
N#Cc1cc2c(nc1SCc1ccccc1)CCCC2 | 0% | 16µM* | -12% | 5% | ?
CCOC(=O)N1CCN(c2cc(NCCC(=O)O)c3c4c(onc24)-c2ccccc2C3=O)CC1 | ? | 201%[38.3 µM] | -17% | 142% | 10µM*
C=C1CCC(O)C/C1=C/C=C1\CCC[C@]2(C)[C@@H]([C@H](C)/C=C/[C@H](C)C(C)C)CC[C@@H]12 (stereo partly drawn) | / | / | / | 2% | /
N#Cc1c(-c2ccccc2)nc(-c2ccncc2)[nH]c1=O | -6% | -14% | 0% | 17% | 8%
CCCCCCN | / | 7% | / | 28µM* | /
CC(C)COCC(CN(Cc1ccccc1)c1ccccc1)N1CCCC1 (stereo not drawn) | 1% | 25% | 0% | 11µM*! | ?
CC(CNC(=O)CCc1nnc2ccc(N3CCC4(CC3)OCCO4)nn12)c1ccccc1 (stereo not drawn) | -4% | / | 1% | / | /
O=C(CSc1ccc(-c2ccccn2)nn1)Nc1cccc(F)c1 | 22% | / | -4% | / | /
O=c1c2oc3ccccc3c2[nH]c(=S)n1-c1ccccc1 | ? | 8.9µM* | 0% | -18% | -30%
O=C(Cn1cnc2c(cnn2-c2ccc(Cl)cc2)c1=O)NCCc1ccccc1 | -7% | 13µM* | -3% | -2% | 1%[46.1 µM]
O=CN[C@@H](Cc1cnc[nH]1)C(=O)O | / | -3% | / | -2%[14.2 µM] | /
